Screening data (PubChem BioAssay)
Most compounds without a hit are left out; they make up all but 27% or so of the library.
CYP2C19 inhib: blockers of cytochrome P450 2C19 activity – biochemical, luminescence, ADME assay, primary screen | CYP2C19 Supersomes, luciferin-H EGE luminescence, 30 min | 96,000 compounds, 21% hits | inhibition, % at 5 µM;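 active means CYP2C19 inhibition above a set limit at 5 µM in the primary screen, cut at about 50% in these data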
CYP2C19 act: human CYP2C19 activators, primary screen, biochemical, luminescence; Cytochrome P450 2C19 (Homo sapiens), P33261; AID 1025, 2008; activation factor at 5 µM; recombinant CYP2C19, luciferin-H EGE luminescence; active compounds read high; 0 = fully inhibited enzyme, 1 = untreated enzyme; 96,000 tested, under 10 active;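 active means activation factor of at least 2 at 5 µM in the primary screen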
sEH inhibitor: soluble epoxide hydrolase inhibitors, primary screen, biochemical, human sEH; inhibition, % at 2 µM; recombinant human sEH enzymatic activity assay; 91,000 compounds, 0.34% hits; in the data active means inhibition above about 80%
CYP2C9 inhib: blockers of cytochrome P450 2C9 activity – biochemical, luminescence, ADME assay, primary screen. P11712. CYP2C9 Supersomes, luciferin-H conversion. inhibition, % at 5 µM. 96,000 compounds, 20% hits. AID 777, 2007;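 active means blocking of liver enzyme CYP2C9 beyond about 50% at 5 µM, limit read from the data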
Target sequence (P11712 whole entry, looked up): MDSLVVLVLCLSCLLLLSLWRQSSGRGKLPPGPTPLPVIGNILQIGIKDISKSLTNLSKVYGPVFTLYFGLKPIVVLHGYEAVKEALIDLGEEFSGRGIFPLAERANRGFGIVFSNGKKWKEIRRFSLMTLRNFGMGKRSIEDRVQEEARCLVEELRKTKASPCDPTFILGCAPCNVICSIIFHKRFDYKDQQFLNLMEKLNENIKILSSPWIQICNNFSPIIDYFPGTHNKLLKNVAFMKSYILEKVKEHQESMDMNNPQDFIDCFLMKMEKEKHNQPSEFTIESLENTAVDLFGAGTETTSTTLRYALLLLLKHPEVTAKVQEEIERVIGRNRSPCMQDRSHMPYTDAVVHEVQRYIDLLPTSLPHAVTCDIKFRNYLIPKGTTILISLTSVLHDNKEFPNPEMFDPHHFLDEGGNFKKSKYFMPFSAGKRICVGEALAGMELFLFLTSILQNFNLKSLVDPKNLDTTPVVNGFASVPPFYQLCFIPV
CYP2C9 activ: human CYP2C9 activators, primary screen, biochemical, luminescence | recombinant CYP2C9, luciferin-H conversion; active compounds read high; factor 1 = untreated enzyme, 0 = blocked | 96,000 compounds, 1.4% hits | activation factor at 5 µM;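 active means activation factor of 2 or more for CYP2C9 at a 5 µM dose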
sEH act: soluble epoxide hydrolase activators, primary screen, biochemical, human sEH | purified human sEH enzymatic activity, activator screen | activation, % at 2 µM | 91,000 compounds, 0.04% hits; in the data active means activation above about 37%
Of the large screens only hits and unclear results are named; the others gave an inactive call.

O=C(Cc1cn2ccsc2n1)Nc1ccccc1Oc1ccccc1	CYP2C19 inhib 80.0, CYP2C9 inhib 69.9
CCOc1ccccc1Nc1nnc(Cc2ccccc2Cl)c(=O)[nH]1	none
COc1ccc(-n2c(=O)cc(N3CCN(c4ccccc4OC)CC3)[nH]c2=O)cc1	none (no result: sEH inhibitor, sEH act)
COC(=O)c1ccc(CNC(=O)/C=C/c2cc([N+](=O)[O-])ccc2OC(F)F)cc1	none
c1csc(-c2nn3c(Cn4cnc5ccccc54)nnc3s2)c1	CYP2C19 inhib 58.3
COc1ccc(-c2nc(CSCC(=O)NCc3ccc4c(c3)OCO4)c(C)o2)cc1OC	CYP2C19 inhib 65.1, CYP2C9 inhib 52.8 (no result: sEH inhibitor, sEH act)
COc1cc(C)c(Br)cc1S(=O)(=O)N1CCCC1	CYP2C19 inhib 96, CYP2C9 activ 2.8
CCC(=O)NC1=C(C#N)C2(CCCC2)Cc2ccccc21	none (no result: sEH inhibitor, sEH act)
CC(=O)CSc1nc(N)c(C#N)c(-c2cccs2)c1C#N	CYP2C9 inhib 60
Cc1onc(-c2ccccc2)c1C(=O)Nc1cc(C(F)(F)F)ccc1N1CCOCC1	CYP2C19 inhib 65, CYP2C9 inhib 56
O=C(Oc1ccc(-c2nnco2)cc1)N1CCCCC1	CYP2C19 inhib 77.4
CCOC(=O)C1=C(CSc2nc(C)cc(C)c2C#N)OC(N)=C(C#N)C1c1cccs1 (stereo unspecified)	CYP2C19 inhib 86
O=C1c2cccc3cccc(c23)C(=O)N1c1nncs1	none (no result: sEH inhibitor, sEH act)
CCOc1cc(-c2ccc3c(c2)OCO3)cc(=O)c2c(C)oc(C)c12	none (no result: sEH inhibitor, sEH act)
COc1ccc2nc(C(F)(F)C(F)(F)F)c(C#N)c(N)c2c1	none
CCOC(=O)C1CCN(C(=O)c2ccc(OCC)c(OCC)c2)CC1	none
CCCC1(C(=O)O)NC(c2cccc(OC)c2O)C2C(=O)N(c3ccccc3)C(=O)C21 (stereo unspecified)	none
CCOC(=O)c1c(CN2CCN(C)CC2)n(C)c2cc(Br)c(OC)cc12	CYP2C9 inhib 56 (no result: sEH inhibitor, sEH act)
COCCn1c(CCC(=O)O)nc2c1c(=O)[nH]c(=O)n2CC(C)C	none
COc1ccc(C2C3=C(CC(C)(C)CC3=O)Oc3ncn(Cc4ccccc4)c(=N)c32)cc1 (stereo unspecified)	none
Cc1nc(C)c(-c2csc(NCc3ccco3)n2)s1	CYP2C19 inhib 69, CYP2C9 activ 2.7
CC1(C)CC(=O)c2cc(C(=O)N3CCCCC3)c(=O)n(-c3ccc(Cl)cc3)c2C1	none (no result: CYP2C19 inhib, CYP2C19 act, CYP2C9 inhib, CYP2C9 activ)
Cc1cc(C)c(C(N)=O)c(NCCc2ccccc2)n1	CYP2C19 inhib 56
CCCc1nnc(NC(=O)Cn2cnc3ccccc3c2=O)s1	none
O=c1[nH]c2c(s1)C(c1ccccc1)C1C3CCC(C3)C1S2 (stereo unspecified)	none
O=C(NC1CCCC1)C(c1ccc(Cl)cc1)N1CCOCC1 (stereo unspecified)	none (no result: sEH inhibitor, sEH act)
COC(=O)c1ccc(NC(=O)CSc2nc3ccccc3c(=O)[nH]2)cc1	none
Cc1cc(C)cc(NC(=O)c2ccc(CSc3nnc(C)s3)cc2)c1	CYP2C9 activ 2
O=c1oc(-c2ccc(Br)o2)nc2ccccc12	CYP2C19 inhib 77
Cc1ccsc1-c1nc(CSCC(=O)NCc2ccc3c(c2)OCO3)c(C)o1	CYP2C9 inhib 79.0
COc1ccc(S(=O)(=O)NC(CC(=O)N2CCc3ccccc32)c2ccco2)cc1 (stereo unspecified)	none
COc1cc(C2c3c(-c4ccccc4)n[nH]c3C(=O)N2c2ccc(C(=O)O)cc2)ccc1O (stereo unspecified)	none
Cc1sc2nc(C3CC3)nc(SCC(=O)NCc3ccco3)c2c1C	CYP2C19 inhib 84
C=CCOn1c(=O)c(-c2cccs2)[n+]([O-])c2ccccc21	CYP2C19 inhib 57, CYP2C9 inhib 68
COc1ccccc1Nc1nc(-c2sc(NC(=O)c3ccco3)nc2C)cs1	CYP2C9 inhib 62.9
CCOC(=O)N1CCC(N2Cc3cccc(C(=O)Nc4cc(F)ccc4F)c3C2=O)CC1	CYP2C9 inhib 78
COc1ccc(-c2noc(-c3ccccc3C(=O)Nc3cccc(OC)c3)n2)cc1	none
Cc1ccc2c(c1)nnn2C1CCN(CC(=O)Nc2ccc3c(c2)OCCO3)CC1	CYP2C9 inhib 50 (no result: sEH inhibitor, sEH act)
